Screening results from PubChem.
This is a sample that favours compounds with a hit; in the whole collection about 2.9% have one here.
Integrin act MD: integrin-mediated muscular dystrophy alleviation activation | 350,000 tested, 0.064% active | AID 624291 | Potency, µM (highest dose often 38.3 µM), for inactives: top-dose activation, usual class: activators | alpha7betagal myoblasts, beta-gal FDG fluorescence, 48 h; active = well fitted activation curve with a large enough effect; inconclusive = small, poorly fitted or top-dose-only effect; inactive = no such curve, though single readings can be large or run the other way;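 note: potency is the fitted concentration of half-maximal effect; 100% = response of the positive control SU9516; nearly all actives have a fitted effect of over 60% in size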
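Alpha7betagal+/- myoblasts (passage 13) were plated 16-24 hr, then exposed to compounds (1:260 dilution of DMSO stock) for 48 hours at 37C. After MPER lysis, β-galactosidase reporter activity was read as FDG fluorescence (ex 480/em 540) after 30 minutes.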
D3 ag: D3 dopamine receptor (human) agonism; 410,000 tested, 0.58% active; D3R DiscoveRx beta-arrestin cells, luminescence, 90 min; max activation, %; in the data active = max activation above about 30%; note: 0% is about no effect
Target sequence (P35462 whole entry, looked up): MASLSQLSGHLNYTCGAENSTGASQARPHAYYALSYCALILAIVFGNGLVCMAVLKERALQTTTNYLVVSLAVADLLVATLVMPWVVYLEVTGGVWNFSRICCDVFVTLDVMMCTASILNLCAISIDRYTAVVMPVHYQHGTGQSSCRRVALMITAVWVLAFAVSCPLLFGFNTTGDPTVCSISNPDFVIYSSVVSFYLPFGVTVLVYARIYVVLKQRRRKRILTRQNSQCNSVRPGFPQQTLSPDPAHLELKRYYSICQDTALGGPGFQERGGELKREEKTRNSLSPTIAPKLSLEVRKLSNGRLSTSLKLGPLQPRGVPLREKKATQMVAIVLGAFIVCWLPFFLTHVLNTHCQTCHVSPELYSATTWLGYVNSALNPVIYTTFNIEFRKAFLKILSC
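Agonist-mode cell screen: cells plated at 1500/well and incubated overnight at 37 °C, then exposed to library compounds for 90 min at 37 °C. Detection reagent was added for 30–60 min at room temperature, and luminescence was read.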
D3 antag: blocks the human D3 dopamine receptor | P35462 | D3R cells, DiscoveRx beta-arrestin luminescence, antagonist mode; hits give low values | max response, negative = inhibition, % | 360,000 tested, 2.5% active | AID 652054; in the data active = max response below about -50%; inconclusive = no clear call, values can overlap the other calls; note: % is set by controls: 0 for no effect and ±100 for the full control effect
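Cells expressing the human receptor were seeded at 1500 cells/well, incubated overnight at 37 degrees C in 5% CO2, then exposed to library compounds with dopamine controls for 90 minutes at 37 degrees C before luminescent detection.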
An asterisk follows results filed as active; ? = inconclusive; · = no result shown; [ ] = dose if it differs, or a comment.

SMILES | Integrin act MD | D3 ag | D3 antag
COC(=O)CN1C(=O)N/C(=C/c2ccc(C)o2)C1=O | -11% | 7 | 9
COc1ccc(C2C(C(=O)c3cccs3)=C(O)C(=O)N2c2cccc(C)n2)cc1OC (stereo unspecified) | 12% | 4 | ?
CC(C)Cc1nc2sc3c(NCc4ccco4)ncnc3c2c2c1COC(C)(C)C2 | -19% | -3 | 15
COc1cc(C(=O)OCC(=O)N2CCNC2=O)cc(Cl)c1OC | 2% | 7 | 3
N#C/C(=C/c1ccc(-c2cccc([N+](=O)[O-])c2)o1)C(=O)Nc1nc(-c2cccs2)cs1 | 3% | -4 | -6
c1csc(-c2csc3ncnc(NCCCN4CCOCC4)c23)c1 | -28%[7.66 µM] | -17 | -56*
COc1cccc(CN2CCN(C3CCN(c4ccccc4C)CC3)CC2CCO)c1 (stereo unspecified) | -7% | -5 | -60*
CC(C)c1ccc(NC(=O)C2CCCN(S(=O)(=O)c3ccc(Br)s3)C2)cc1 (stereo unspecified) | · | 2 | ·
Cc1ccsc1/C=N/NC(=O)Cc1ccc([N+](=O)[O-])cc1 | 17% | -6 | -15
O=C(O)c1cccc2c1C(=O)c1ccccc1C2=O | 5% | 2 | 2
CC(NC(=O)Cc1ccc(S(=O)(=O)N2CCCCC2)cc1)c1ccccc1 (stereo unspecified) | -5% | 2 | 2
CN1CCN(C(=O)c2ccccc2N(Cc2ccccc2)S(=O)(=O)c2ccccc2)CC1 | 10% | -57 | -60*
CCCN1C2CCCC1CC(NC(=S)Nc1cc(C)cc(C)c1)C2 (stereo unspecified) | -51% | -10 | -12
CC1COCC(C)N1C(=O)c1cccnc1 (stereo unspecified) | -7% | 1 | -125*
CC(=O)n1cc(/C=N/NC(=O)c2cccc(O)c2)c2ccccc21 | -35% | 4 | 11
COc1ccccc1N(C)S(=O)(=O)c1ccc(Cl)c(C(=O)Nc2cccc(C)n2)c1 | -26% | 3 | 3
O=C1C2CCCCN2C(=O)N1CCN1CCN(c2cccc(Cl)c2)CC1 (stereo unspecified) | 4% | -12 | -22
CCOC1=C2[C@H](c3ccccc3)N(S(=O)(=O)c3ccc(C)cc3)[C@H](C(C)C)[C@H]2n2c(=O)n(-c3ccccc3)c(=O)n2C1 | · | -11 | -55*
COc1ccc(/C=N/Nc2cc(C)nc(N3CCOCC3)n2)cc1OC | -9% | 1 | 50
CCCCn1nnc(NC(=O)c2ccc(-c3cccc(Cl)c3)o2)n1 | -4% | -4 | -86*
COc1ccc(S(=O)(=O)NC2CCN(Cc3ccccc3)CC2)cc1NC(C)=O | 0% | -9 | 24
COc1ccc2nc(C)cc(N/N=C/c3cccc(OC)c3O)c2c1 | -52% | -3 | 0
CCN1CCN(CC2CC3C=CC2C3)CC1 (stereo unspecified) | -12% | -9 | -11
O=[N+]([O-])c1ccccc1/C=N/n1c(-c2cccnc2)n[nH]c1=S | -24% | -18 | -86*
Cc1ccc(/C=C/C(=O)O)cc1S(=O)(=O)N1CCCCC1 | -7% | -2 | 1
SMILES | Integrin act MD | D3 ag | D3 antag
O=C(c1ccco1)N1CCN(Cc2ccccc2Br)CC1 | -3% | 2 | -17
Cc1ccc2nc(NC(=O)c3ccc(OCC4CCCO4)cc3)sc2c1 (stereo unspecified) | -10% | 49* | 65
Cc1c(C=O)cnn1CCC(=O)O | 6% | 11 | -17
Cc1ccc(NC(=O)CC2Sc3ccccc3NC2=O)c(C)c1 (stereo unspecified) | · | 2 | ·
CC(CC(=O)NNC(=O)c1ccncc1)c1ccccc1 (stereo unspecified) | 0% | 12 | 13
COc1ccc(-c2nnc(NC(=O)CSc3ccc(Cl)cc3)s2)cc1OC | 25% | 7 | 8
Cc1ccccc1C(=O)OCCN(C)Cc1ccccc1 | 31% | -14 | -70*
CC(=O)C(=Cc1ccc(-c2ccccc2)cc1)C(=O)c1ccccc1 | · | -10 | -53*
Cc1ccc(C#N)c(SCCN2CCCCC2)n1 | -36% | -16 | -16
Cc1nc(SCCCSc2n[nH]c(C)n2)n[nH]1 | 7% | -9 | -69*
O=C(CCNC(=O)Cn1ccc2ccccc2c1=O)NCCCN1CCN(c2ccccc2F)CC1 | -19% | 14 | -68*
C=Cc1ccc(C2=CC(=O)C[C@H](c3ccc(OC)cc3)C2)cc1 | 34% | -27 | -52*
CN(c1ccccc1)S(=O)(=O)c1ccc2ccccc2c1 | -6% | -4 | 8
Cc1ccc(C)c(NC(=S)NCC(c2ccccc2)N(C)C)c1 (stereo unspecified) | -18% | -39 | -60*
O=c1[nH]c2cc3ccccc3cc2nc1-c1nnnn1C1CCCC1 | · | -15 | -68*
Cc1cccc(-c2n[nH]c(=S)n2/N=C/C=C/c2ccco2)c1 | -34% | -10 | -98*
CCN(C(=O)c1sc2nc3n(c(=O)c2c1C)CCCC3)c1ccccc1F | · | -13 | ·
O=C1C2CCCN2C(=O)N1CCCCN1CCN(c2cccc(Cl)c2)CC1 (stereo unspecified) | -21% | -1 | -58*
COC(=O)c1ccc2c(c1)C(=O)/C(=C/c1ccc(C)cc1)O2 | -3% | -3 | 37
CCC(CO)Oc1cc(NCc2ccc(Cl)cc2Cl)c2ncn(C(C)C)c2c1 (stereo unspecified) | 20% | -1 | 3
OCCCNCc1ccc(N(c2ccccc2)c2ccccc2)cc1 | -65% | -21 | -66*
CC(=O)N=Cc1c(C)c(C#N)c(=O)n(C)c1O | ? | 1 | 12
S=C(CN1CCCC1=S)NCCc1ccccc1 | 7% | -3 | -6
O=S(=O)(Nc1nc2ccccc2[nH]1)c1ccccc1 | 3% | 0 | -55*
COc1ccc(OC)c(CCNC(=O)c2c3c(nc4ccccc24)C(=O)N(C2CCCCC2)C3)c1 | · | -12 | ·
SMILES | Integrin act MD | D3 ag | D3 antag
COc1cccc(NC(=S)N/N=C2/CCCCc3ccccc32)c1 | -24% | -16 | -60*
CCn1c(O)c(C=Nc2ccccc2)sc1=S | 5% | -5 | -27
CC(=O)Oc1ccc(C(=O)Nc2ccccc2C(=O)N2CCCC2)cc1 | 2% | 7 | -8
CSc1ccccc1C(=O)Nc1ccc2c(c1)OCCO2 | 16% | -10 | 28
O=C(COc1ccccc1F)Nc1nnc(SCc2cc(=O)n3ccccc3n2)s1 | · | 1 | ·
COc1ccc(-c2cc3nc(NCc4ccc(N(C)C)cc4)n(C)c(=O)c3s2)cc1OC | · | 30 | 66
